In publication PMC7862700, “An all-to-all approach to the identification of sequence-specific readers for epigenetic DNA modifications on cytosine” one finds binding signal data, which are given here for 1 sequence.

What all share (experiment): DAPPL (digital affinity profiling via proximity ligation, sequencing); 10 mM Tris-HCl pH 7.5, 50 mM NaCl, 1 mM DTT, 4% glycerol, room temperature, 30 min; GST-TFs on glutathione beads, 16-mer random dsDNA library, 0.1% formaldehyde crosslink after washing; high values mean tight binding
In one experiment the target is T1, FEV (Homo sapiens, UniProt Q99581 1-238).
T1 sequence: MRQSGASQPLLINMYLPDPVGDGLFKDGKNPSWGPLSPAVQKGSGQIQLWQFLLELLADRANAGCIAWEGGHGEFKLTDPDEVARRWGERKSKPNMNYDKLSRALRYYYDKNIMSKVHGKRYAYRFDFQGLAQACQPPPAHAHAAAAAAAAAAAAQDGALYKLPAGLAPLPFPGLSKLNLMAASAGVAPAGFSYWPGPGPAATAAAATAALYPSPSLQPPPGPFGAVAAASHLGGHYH
Conditions: protein: recombinant; tags: N-terminal GST; dsDNA, one strand shown. In short, it runs like this:
(§1)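 Yeast served to express human transcription factors as GST fusions, which were then captured on glutathione beads and labelled with DNA barcodes. Pooled with a tag-only sample, they were incubated with 200 nmole of a 16-mer random double-stranded DNA library for 30 min at room temperature in Tris/NaCl/DTT/glycerol buffer, washed, crosslinked with 0.1% formaldehyde, ligated by proximity, amplified by PCR and sequenced. Dividing each hexamer's read frequency for a factor by its frequency for the tag-only sample gives the binding signal.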

The target of another experiment is ETV5 (Homo sapiens, UniProt P41161 1-510). The note with it: protein: recombinant; tags: N-terminal GST; dsDNA, one strand shown. The procedure, abridged: as §1
A further experiment deals with HSF1 (Homo sapiens, UniProt Q00613 1-529). The note with it: protein: recombinant; tags: N-terminal GST; chain copies: 3; dsDNA, one strand shown. The procedure, abridged: as §1
In the next experiment the target is T2, SPIC (Homo sapiens, UniProt Q8N5J4 1-248).
T2 sequence: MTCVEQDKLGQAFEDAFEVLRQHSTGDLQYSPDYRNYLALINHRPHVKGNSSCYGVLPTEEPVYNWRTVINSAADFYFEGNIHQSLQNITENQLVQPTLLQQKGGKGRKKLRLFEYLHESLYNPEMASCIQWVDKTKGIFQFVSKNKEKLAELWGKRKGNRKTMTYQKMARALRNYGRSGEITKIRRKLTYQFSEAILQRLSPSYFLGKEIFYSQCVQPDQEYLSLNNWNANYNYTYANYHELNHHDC
Conditions: protein: recombinant; tags: N-terminal GST; dsDNA, one strand shown. The procedure, abridged: as §1

The target of the next experiment is ELF4 (Homo sapiens, UniProt Q99607 1-663). The note with it: protein: recombinant; tags: N-terminal GST; dsDNA, one strand shown. In short, it runs like this: as §1
Another experiment has as its target T3, ELK4 (Homo sapiens, UniProt P28324-2 1-405).
T3 sequence: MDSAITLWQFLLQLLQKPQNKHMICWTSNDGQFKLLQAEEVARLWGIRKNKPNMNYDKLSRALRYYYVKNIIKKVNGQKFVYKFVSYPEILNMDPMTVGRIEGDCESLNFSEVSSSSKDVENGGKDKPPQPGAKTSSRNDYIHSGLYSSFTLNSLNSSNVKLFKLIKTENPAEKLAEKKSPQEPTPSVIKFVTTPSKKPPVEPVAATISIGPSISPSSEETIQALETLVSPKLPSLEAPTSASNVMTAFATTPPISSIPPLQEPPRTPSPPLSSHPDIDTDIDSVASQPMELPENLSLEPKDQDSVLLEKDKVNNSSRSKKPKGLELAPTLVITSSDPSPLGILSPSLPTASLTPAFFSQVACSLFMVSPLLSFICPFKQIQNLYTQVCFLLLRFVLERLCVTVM
The note with it: protein: recombinant; tags: N-terminal GST; dsDNA, one strand shown. In short, it runs like this:
as §1

The next experiment deals with T4, ETV2 (Homo sapiens, UniProt O00321 1-342).
T4 sequence: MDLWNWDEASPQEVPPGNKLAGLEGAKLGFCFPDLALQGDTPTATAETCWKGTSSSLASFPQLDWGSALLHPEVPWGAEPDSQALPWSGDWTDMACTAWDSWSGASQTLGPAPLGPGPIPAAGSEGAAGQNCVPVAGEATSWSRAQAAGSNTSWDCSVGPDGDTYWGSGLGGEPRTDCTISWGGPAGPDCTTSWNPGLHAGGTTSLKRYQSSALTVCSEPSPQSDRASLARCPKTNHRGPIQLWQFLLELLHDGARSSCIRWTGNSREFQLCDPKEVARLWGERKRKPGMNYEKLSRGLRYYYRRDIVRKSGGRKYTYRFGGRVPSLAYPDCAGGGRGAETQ
The note with it: protein: recombinant; tags: N-terminal GST; dsDNA, one strand shown. In short, it runs like this: as §1

Another experiment has as its target T5, ELF3 (Homo sapiens, UniProt P78545 1-371).
T5 sequence: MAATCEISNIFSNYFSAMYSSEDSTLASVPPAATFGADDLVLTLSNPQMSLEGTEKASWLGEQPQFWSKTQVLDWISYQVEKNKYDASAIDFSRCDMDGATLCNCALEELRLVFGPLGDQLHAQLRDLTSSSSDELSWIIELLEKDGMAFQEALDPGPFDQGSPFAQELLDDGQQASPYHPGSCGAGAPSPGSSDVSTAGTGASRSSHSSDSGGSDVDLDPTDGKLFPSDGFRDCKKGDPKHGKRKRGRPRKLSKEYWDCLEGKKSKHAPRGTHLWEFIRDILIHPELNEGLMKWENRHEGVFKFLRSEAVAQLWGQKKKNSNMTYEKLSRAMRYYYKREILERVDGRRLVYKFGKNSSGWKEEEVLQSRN
Conditions: protein: recombinant; tags: N-terminal GST; dsDNA, one strand shown. In short, it runs like this:
as §1

Another experiment addresses CRX (Homo sapiens, UniProt O43186 1-299). Conditions: protein: recombinant; tags: N-terminal GST; dsDNA, one strand shown. In short, it runs like this:
as §1

A further experiment concerns the target ETV1 (Homo sapiens, UniProt P50549 1-477). Conditions: protein: recombinant; tags: N-terminal GST; dsDNA, one strand shown. The procedure, abridged:
as §1

The target in another experiment is T6, ERF (Homo sapiens, UniProt P50548 1-548).
T6 sequence: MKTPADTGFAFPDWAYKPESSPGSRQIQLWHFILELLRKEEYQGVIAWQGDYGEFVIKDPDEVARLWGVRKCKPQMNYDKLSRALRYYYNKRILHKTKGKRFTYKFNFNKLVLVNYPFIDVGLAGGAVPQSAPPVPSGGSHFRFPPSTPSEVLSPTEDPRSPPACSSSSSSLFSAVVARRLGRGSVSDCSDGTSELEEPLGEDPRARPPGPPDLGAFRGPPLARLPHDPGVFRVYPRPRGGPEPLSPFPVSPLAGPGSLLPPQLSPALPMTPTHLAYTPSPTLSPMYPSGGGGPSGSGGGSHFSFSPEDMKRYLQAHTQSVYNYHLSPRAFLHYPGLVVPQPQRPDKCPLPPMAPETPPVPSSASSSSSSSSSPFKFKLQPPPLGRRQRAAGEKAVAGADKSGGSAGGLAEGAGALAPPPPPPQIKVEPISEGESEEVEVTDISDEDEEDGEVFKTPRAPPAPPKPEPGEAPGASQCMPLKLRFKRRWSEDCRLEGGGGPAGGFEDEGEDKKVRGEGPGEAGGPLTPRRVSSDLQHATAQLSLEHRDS
The note with it: protein: recombinant; tags: N-terminal GST; dsDNA, one strand shown. In short, it runs like this:
as §1

For the next experiment, the target named is T7, ETV3L (Homo sapiens, UniProt Q6ZN32 1-361).
T7 sequence: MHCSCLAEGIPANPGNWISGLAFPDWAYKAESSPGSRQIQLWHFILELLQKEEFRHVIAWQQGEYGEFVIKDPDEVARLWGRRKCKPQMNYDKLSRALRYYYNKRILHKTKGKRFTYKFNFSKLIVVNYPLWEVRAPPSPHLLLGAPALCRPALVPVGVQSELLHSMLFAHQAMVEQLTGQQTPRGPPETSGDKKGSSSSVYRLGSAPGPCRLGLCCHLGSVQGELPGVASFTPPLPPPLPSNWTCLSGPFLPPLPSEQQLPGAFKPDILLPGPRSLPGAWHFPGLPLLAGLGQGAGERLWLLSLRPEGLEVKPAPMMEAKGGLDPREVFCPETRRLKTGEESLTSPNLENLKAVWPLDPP
Conditions: protein: recombinant; tags: N-terminal GST; dsDNA, one strand shown. In short, it runs like this:
as §1

For another experiment, the target named is T8, ETS2 (Homo sapiens, UniProt P15036 1-469).
T8 sequence: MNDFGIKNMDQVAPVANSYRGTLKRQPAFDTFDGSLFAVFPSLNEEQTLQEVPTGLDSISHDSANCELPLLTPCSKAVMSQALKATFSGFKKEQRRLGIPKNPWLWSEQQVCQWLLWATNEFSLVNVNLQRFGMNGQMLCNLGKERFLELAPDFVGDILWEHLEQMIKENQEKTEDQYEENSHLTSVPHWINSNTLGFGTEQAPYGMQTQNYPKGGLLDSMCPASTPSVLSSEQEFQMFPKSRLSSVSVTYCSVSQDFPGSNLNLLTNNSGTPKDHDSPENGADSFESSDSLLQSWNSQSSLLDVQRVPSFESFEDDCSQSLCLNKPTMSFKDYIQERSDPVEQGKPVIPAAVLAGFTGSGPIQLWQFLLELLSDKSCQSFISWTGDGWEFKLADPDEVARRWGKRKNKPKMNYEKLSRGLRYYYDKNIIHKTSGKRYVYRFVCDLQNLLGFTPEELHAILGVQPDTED
Conditions: protein: recombinant; tags: N-terminal GST; dsDNA, one strand shown. The procedure, abridged:
as §1

Another experiment deals with T9, SPDEF (Homo sapiens, UniProt O95238 1-335).
T9 sequence: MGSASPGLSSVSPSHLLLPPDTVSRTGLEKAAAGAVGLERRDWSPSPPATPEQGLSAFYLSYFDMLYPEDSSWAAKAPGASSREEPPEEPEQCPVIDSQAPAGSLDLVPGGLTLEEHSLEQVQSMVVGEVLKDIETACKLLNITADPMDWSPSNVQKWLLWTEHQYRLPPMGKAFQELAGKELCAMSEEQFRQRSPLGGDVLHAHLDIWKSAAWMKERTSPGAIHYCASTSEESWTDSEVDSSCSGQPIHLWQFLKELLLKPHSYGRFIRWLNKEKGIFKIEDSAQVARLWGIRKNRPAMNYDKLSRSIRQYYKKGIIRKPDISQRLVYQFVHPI
The note with it: protein: recombinant; tags: N-terminal GST; dsDNA, one strand shown. The procedure, abridged: as §1

Another experiment concerns the target T10, ETV7 (Homo sapiens, UniProt Q9Y603 1-341).
T10 sequence: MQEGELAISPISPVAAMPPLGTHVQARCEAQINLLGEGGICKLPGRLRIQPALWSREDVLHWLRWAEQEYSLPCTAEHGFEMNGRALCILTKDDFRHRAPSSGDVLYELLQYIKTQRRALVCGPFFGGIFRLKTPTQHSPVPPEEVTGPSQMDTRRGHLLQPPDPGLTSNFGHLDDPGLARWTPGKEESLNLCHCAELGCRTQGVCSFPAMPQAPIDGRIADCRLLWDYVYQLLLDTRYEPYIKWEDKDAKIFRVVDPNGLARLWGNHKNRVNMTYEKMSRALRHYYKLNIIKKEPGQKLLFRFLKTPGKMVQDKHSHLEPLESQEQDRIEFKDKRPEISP
Conditions: protein: recombinant; tags: N-terminal GST; dsDNA, one strand shown. The procedure, abridged: as §1

For the next experiment, the target named is T11, ELF5 (Homo sapiens, UniProt Q9UKW6-2 1-255).
T11 sequence: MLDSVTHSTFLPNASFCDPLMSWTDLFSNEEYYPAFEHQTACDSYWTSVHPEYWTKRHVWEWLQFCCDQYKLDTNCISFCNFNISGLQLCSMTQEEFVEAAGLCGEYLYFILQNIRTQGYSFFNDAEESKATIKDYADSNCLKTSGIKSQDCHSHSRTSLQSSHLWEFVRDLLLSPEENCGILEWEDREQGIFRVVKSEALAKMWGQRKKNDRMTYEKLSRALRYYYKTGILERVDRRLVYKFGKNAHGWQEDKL
Conditions: protein: recombinant; tags: N-terminal GST; dsDNA, one strand shown. In short, it runs like this: as §1

The target of a further experiment is T12, ETV3 (Homo sapiens, UniProt P41162-2 1-143).
T12 sequence: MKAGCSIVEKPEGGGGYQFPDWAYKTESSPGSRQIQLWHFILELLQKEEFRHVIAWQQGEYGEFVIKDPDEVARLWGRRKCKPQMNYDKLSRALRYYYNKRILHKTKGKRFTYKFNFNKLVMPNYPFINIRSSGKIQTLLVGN
Conditions: protein: recombinant; tags: N-terminal GST; dsDNA, one strand shown. The procedure, abridged:
as §1

The next experiment deals with ETV6 (Homo sapiens, UniProt P41212 1-452). The note with it: protein: recombinant; tags: N-terminal GST; dsDNA, one strand shown. The procedure, abridged:
as §1

CRX, sequence (O43186 whole entry): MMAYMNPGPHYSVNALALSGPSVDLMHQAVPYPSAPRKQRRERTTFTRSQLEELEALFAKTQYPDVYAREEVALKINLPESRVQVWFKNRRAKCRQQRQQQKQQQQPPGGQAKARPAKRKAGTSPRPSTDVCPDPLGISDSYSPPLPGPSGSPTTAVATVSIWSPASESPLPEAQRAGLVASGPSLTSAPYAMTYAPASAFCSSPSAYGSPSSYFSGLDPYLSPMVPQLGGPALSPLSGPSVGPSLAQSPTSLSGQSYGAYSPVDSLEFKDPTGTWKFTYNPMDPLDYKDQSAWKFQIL
ETV5, sequence (P41161 whole entry): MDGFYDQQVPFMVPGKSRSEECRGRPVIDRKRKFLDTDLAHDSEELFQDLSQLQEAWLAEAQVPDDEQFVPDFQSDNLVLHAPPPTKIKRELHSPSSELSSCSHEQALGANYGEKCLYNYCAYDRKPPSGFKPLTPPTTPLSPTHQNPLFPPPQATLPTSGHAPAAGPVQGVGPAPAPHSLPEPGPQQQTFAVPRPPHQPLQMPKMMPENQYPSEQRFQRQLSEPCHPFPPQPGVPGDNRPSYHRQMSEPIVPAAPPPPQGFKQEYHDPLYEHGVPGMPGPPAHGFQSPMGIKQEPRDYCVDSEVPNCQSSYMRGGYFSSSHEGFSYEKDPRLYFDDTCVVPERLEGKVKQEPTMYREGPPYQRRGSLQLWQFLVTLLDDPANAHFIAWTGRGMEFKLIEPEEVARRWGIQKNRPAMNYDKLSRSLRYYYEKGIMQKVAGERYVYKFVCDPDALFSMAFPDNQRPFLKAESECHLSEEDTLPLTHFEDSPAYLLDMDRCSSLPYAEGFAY
ELF4, sequence (Q99607 whole entry): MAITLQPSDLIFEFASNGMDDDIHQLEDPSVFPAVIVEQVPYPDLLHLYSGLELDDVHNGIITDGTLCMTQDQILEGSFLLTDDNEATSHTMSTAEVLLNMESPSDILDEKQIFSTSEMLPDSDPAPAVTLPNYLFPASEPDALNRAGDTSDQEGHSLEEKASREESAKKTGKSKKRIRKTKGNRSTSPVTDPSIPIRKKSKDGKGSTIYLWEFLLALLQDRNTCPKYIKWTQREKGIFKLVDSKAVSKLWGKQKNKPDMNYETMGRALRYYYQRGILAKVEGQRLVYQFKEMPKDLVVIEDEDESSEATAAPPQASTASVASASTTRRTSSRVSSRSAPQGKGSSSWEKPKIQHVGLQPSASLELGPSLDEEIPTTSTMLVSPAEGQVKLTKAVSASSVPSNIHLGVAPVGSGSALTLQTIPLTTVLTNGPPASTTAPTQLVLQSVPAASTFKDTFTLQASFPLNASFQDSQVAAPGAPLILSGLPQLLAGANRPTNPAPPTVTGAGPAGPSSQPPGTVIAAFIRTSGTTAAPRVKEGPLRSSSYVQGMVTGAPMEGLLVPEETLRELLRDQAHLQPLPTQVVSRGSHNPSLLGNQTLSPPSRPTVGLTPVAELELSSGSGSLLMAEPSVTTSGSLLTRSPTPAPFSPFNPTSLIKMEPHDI
HSF1, sequence (Q00613 whole entry): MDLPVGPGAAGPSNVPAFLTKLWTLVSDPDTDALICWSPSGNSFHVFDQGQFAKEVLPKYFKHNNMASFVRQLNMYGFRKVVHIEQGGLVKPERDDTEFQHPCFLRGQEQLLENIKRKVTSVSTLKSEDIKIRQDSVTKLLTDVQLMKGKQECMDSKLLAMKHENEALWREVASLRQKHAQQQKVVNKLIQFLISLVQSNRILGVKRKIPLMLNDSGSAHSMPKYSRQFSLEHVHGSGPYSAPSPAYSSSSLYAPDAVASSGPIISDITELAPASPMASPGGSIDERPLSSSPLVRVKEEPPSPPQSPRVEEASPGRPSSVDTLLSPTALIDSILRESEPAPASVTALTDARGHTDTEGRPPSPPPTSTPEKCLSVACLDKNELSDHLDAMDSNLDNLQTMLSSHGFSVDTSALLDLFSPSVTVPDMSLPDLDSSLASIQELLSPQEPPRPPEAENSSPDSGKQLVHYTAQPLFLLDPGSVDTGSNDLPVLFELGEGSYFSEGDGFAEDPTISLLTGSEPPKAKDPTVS
ETV6, sequence (P41212 whole entry): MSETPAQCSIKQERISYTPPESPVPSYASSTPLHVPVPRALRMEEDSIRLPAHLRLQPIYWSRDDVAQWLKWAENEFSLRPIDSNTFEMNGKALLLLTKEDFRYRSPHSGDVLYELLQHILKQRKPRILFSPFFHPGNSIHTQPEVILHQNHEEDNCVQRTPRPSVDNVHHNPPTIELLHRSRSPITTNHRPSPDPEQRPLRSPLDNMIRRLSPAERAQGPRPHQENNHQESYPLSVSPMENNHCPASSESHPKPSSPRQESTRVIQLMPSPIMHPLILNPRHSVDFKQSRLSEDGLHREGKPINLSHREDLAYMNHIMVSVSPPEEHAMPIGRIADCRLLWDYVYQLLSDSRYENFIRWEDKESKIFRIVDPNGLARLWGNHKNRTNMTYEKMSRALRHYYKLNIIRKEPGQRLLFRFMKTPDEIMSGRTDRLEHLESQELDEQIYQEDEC
ETV1, sequence (P50549 whole entry): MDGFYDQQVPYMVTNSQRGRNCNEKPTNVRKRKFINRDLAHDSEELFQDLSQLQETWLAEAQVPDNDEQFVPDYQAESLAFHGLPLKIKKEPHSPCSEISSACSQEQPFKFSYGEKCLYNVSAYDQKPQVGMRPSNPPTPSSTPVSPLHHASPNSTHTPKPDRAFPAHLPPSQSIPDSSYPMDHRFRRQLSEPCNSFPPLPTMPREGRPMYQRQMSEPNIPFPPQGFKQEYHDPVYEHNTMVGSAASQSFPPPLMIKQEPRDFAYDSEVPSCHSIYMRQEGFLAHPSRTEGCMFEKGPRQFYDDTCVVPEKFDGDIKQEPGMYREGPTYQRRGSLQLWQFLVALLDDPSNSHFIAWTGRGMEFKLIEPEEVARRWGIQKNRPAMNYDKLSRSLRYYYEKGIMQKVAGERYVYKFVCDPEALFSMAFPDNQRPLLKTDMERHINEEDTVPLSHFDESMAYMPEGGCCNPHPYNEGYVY

Consider TACTTG, for which the binding signal in the experiment with FEV was 1.22 fold enrichment (6-mer frequency, TF over GST control); with ETV5 it was 1.26 fold enrichment (6-mer frequency, TF over GST control); in the experiment with HSF1, 1.26 fold enrichment (6-mer frequency, TF over GST control); in the experiment with SPIC, 1.35 fold enrichment (6-mer frequency, TF over GST control); in the experiment with ELF4, 1.39 fold enrichment (6-mer frequency, TF over GST control); in the experiment with ELK4, 1.38 fold enrichment (6-mer frequency, TF over GST control). For the same sequence, the binding signal with ETV2 was 1.46 fold enrichment (6-mer frequency, TF over GST control); in the experiment with ELF3 it was 1.54 fold enrichment (6-mer frequency, TF over GST control); in the experiment with CRX, 1.5 fold enrichment (6-mer frequency, TF over GST control); in the experiment with ETV1, 1.54 fold enrichment (6-mer frequency, TF over GST control); in the experiment with ERF it was 1.39 fold enrichment (6-mer frequency, TF over GST control); in the experiment with ETV3L, 1.45 fold enrichment (6-mer frequency, TF over GST control). The binding signal is 1.24 fold enrichment (6-mer frequency, TF over GST control) with ETS2; 1.21 fold enrichment (6-mer frequency, TF over GST control) in the experiment with SPDEF; 1.34 fold enrichment (6-mer frequency, TF over GST control) with ETV7; 1.35 fold enrichment (6-mer frequency, TF over GST control) with ELF5; 1.34 fold enrichment (6-mer frequency, TF over GST control) in the experiment with ETV3; 1.24 fold enrichment (6-mer frequency, TF over GST control) with ETV6.
